The source of these data is PubChem BioAssay (NCATS).

Structures are written as SMILES. Records with an inconclusive call do not appear. Activity calls are given as the source filed them. Unless noted, calls come from the whole dose curve; as a rule, active = well fitted curve in the direction sought with a large enough effect; inconclusive = small, poorly fitted or top-dose-only effect, or another doubt; inactive = no such curve, though single readings can be large; an effect the other way counts as inactive or inconclusive.

A short description of test [1]: NS1 protein of Zika virus - qHTS assay to identify small molecule inhibitors in human HEK 293 cells (AID 1347053). Note: nearly all actives have a fitted effect of over 55% in size. Note: potency is the fitted concentration of half-maximal effect. In outline: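 Inhibition of NS1 expression was scored in HEK 293 cells given compound 1 h ahead of MR766 virus (MOI = 0.5). Following 24 h at 37 C, two anti-NS1 antibodies generated a TR-FRET signal, scaled between uninfected and infected controls.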
On the technique in general: In qHTS, concentration-response curves come from the screen itself.

Test [2] has as its target T1, Tyrosine-protein phosphatase non-receptor type substrate 1 (Homo sapiens) + Leukocyte surface antigen CD47 (Homo sapiens) (UniProt P78324+Q08722). Put plainly: CD47-SIRPalpha protein protein interaction - LANCE assay qHTS validation (AID 1347057; active = well fitted curve in the direction sought with a large enough effect in the signal ratio, with a control signal flat, not every such curve was filed as active; the % refers to the signal ratio; note: series mostly up to about 38 µM). Put shortly:
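First, His-tagged CD47 and Eu-labelled anti-His antibody met the compound for 30 min; next, site-specifically biotinylated SIRPalpha was added for 30 min; finally streptavidin-APC was added before reading the TR-FRET ratio.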
In general terms: TR-FRET usually uses a lanthanide donor and a delayed reading to cut background.

Test [3] deals with T1, Tyrosine-protein phosphatase non-receptor type substrate 1 (Homo sapiens) + Leukocyte surface antigen CD47 (Homo sapiens). Put plainly: CD47-SIRPalpha protein protein interaction - HTRF assay qHTS validation (AID 1347058; active = well fitted curve in the direction sought with a large enough effect in the signal ratio, not every such curve was filed as active; the % refers to the signal ratio;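 note: recombinant soluble extracellular CD47 with His tag and biotinylated SIRPalpha domains; series mostly up to about 38 µM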). In outline:
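TR-FRET read (Ch1/Ch2 ratio) of soluble extracellular CD47 and Avi-biotinylated SIRPalpha domains in PBS pH 7.4 with 0.05% IGEPAL; 7-point compound titration. Sequential 30 min room-temperature steps; non-biotinylated SIRPalpha as control inhibitor.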

The target is the same in test [4]. The test can be described thus: CD47-SIRPalpha protein protein interaction - Alpha assay qHTS validation (AID 1347059).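 Note: bead proximity luminescence from CD47 binding SIRPalpha after compound preincubation with SIRPalpha.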 In outline:
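Binding is measured by AlphaScreen proximity: Ni-NTA acceptor beads capture His-CD47, streptavidin donor beads capture biotin-SIRPalpha. Each of three additions (SIRPalpha with compound, CD47, beads) incubates 30 min at room temperature protected from light.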

The target in test [5] is Parathyroid hormone/parathyroid hormone-related peptide receptor (Homo sapiens) (UniProt Q03431). The test can be described thus: qHTS for PTHR1 Agonists: Optimization Screen against the NCGC LOPAC library (AID 1347079).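 Note: GloSensor cAMP luminescence in HEK-293 GP2 cells expressing human PTHR1 with IBMX.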 Put shortly: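 Agonist readout: GloSensor cAMP luminescence, read after 15 min at room temperature. HEK-293-derived GP2 line carries PTHR1; compounds tested as a titration for 1 hr at 37C in presence of IBMX. M-PTH (1-15) served as control.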

Test [6] concerns the target Atrial natriuretic peptide receptor 2 (Homo sapiens) (UniProt P20594). Put plainly: Natriuretic polypeptide receptor (hNpr2) antagonism - Pilot subtype selectivity assay (AID 1347050; calls by dose curve). In outline:
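Pilot selectivity screen against hNpr2: HEK293 cGMP-sensor cells are treated with LOPAC1280 compounds, then with hNppC peptide at 1 nM final. The cGMP-driven luminescence change over 20 min at room temperature is the read-out.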

Test [7] can be described thus: qHTS of pediatric cancer cell lines to identify multiple opportunities for drug repurposing: Primary screen for TC32 cells (AID 1347089). Note: nearly all actives have a fitted effect of over 60% in size. In outline:
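Measured quantity: luminescence from CellTiter-Glo, reflecting metabolically active TC32 cells following 48 h of compound. Curves came straight from multi-point titrations, with 8 or 11 points in primary and 11 in confirmatory screening.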

A short description of test [8]: qHTS of pediatric cancer cell lines to identify multiple opportunities for drug repurposing: Primary screen for DAOY cells (AID 1347090). Note: series mostly up to about 46 µM; nearly all actives have a fitted effect of over 55% in size. Put shortly:
(§1)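 Cell viability, CellTiter-Glo luminescence; 500-1,000 cells/well, 8- or 11-point titration, 48 h compound exposure at 37 degrees C, 5% CO2. Controls: DMSO neutral, bortezomib 2.3 µM final as positive.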

Test [9] can be described thus: qHTS of pediatric cancer cell lines to identify multiple opportunities for drug repurposing: Primary screen for SJ-GBM2 cells (AID 1347091). Put shortly:
as §1

Test [10] in a line: qHTS of pediatric cancer cell lines to identify multiple opportunities for drug repurposing: Primary screen for A673 cells (AID 1347092). Note: nearly all actives have a fitted effect of over 45% in size. In outline:
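Cells are plated, rested 5 h, dosed by pintool, incubated 48 h, then lysed with CellTiter-Glo and read by luminescence. DMSO is the neutral control; bortezomib at 2.3 uM final is the positive control.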

The nature of test [11]: qHTS of pediatric cancer cell lines to identify multiple opportunities for drug repurposing: Primary screen for SK-N-MC cells (AID 1347093). Note: series mostly up to about 46 µM. Put shortly:
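Metabolically active cells were quantified by ATP-dependent luminescence (CellTiter-Glo, 15 min at room temperature) following 48 h treatment. Cells had been plated at 500-1,000 per well and settled for 5 h beforehand.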

Test [12] in a line: qHTS of pediatric cancer cell lines to identify multiple opportunities for drug repurposing: Primary screen for BT-37 cells (AID 1347094). Note: series mostly up to about 57 µM. Put shortly:
(§2)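 500-1,000 cells/well; 5 h pre-incubation 37 °C/5% CO2; compound pinned; 48 h; CellTiter-Glo, 15 min RT; luminescence. MIPE 11-pt from 0.78 nM, NPC 8-pt from 0.59 nM final. Bortezomib 2.3 µM final as positive control.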

A short description of test [13]: qHTS of pediatric cancer cell lines to identify multiple opportunities for drug repurposing: Primary screen for NB-EBc1 cells (AID 1347095). Put shortly: as §2
Test [14] can be described thus: qHTS of pediatric cancer cell lines to identify multiple opportunities for drug repurposing: Primary screen for U-2 OS cells (AID 1347096). Note: nearly all actives have a fitted effect of over 50% in size. Put shortly:
(§3)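 Cells (500-1,000/well) rested 5 h, then received compounds for 48 h; metabolically active cells were measured by CellTiter-Glo luminescence. Final concentrations spanned up to 46 µM (MIPE, 11-point) or 0.59 nM-46 µM (NPC, 8-point) in primary screens, 11-point in follow-ups.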

Test [15] is described as follows: qHTS of pediatric cancer cell lines to identify multiple opportunities for drug repurposing: Primary screen for Saos-2 cells (AID 1347097). Note: nearly all actives have a fitted effect of over 40% in size. Put shortly:
as §2

Test [16] can be described thus: qHTS of pediatric cancer cell lines to identify multiple opportunities for drug repurposing: Primary screen for SK-N-SH cells (AID 1347098). Note: nearly all actives have a fitted effect of over 65% in size. Put shortly: as §3
Test [17] in a line: qHTS of pediatric cancer cell lines to identify multiple opportunities for drug repurposing: Primary screen for LAN-5 cells (AID 1347100). In outline:
as §3

A short description of test [18]: qHTS of pediatric cancer cell lines to identify multiple opportunities for drug repurposing: Primary screen for BT-12 cells (AID 1347101). Note: nearly all actives have a fitted effect of over 25% in size. In outline:
as §3

The nature of test [19]: qHTS of pediatric cancer cell lines to identify multiple opportunities for drug repurposing: Primary screen for Rh18 cells (AID 1347102). Note: nearly all actives have a fitted effect of over 65% in size. Put shortly: as §3

T1 sequence (P78324 whole entry, looked up): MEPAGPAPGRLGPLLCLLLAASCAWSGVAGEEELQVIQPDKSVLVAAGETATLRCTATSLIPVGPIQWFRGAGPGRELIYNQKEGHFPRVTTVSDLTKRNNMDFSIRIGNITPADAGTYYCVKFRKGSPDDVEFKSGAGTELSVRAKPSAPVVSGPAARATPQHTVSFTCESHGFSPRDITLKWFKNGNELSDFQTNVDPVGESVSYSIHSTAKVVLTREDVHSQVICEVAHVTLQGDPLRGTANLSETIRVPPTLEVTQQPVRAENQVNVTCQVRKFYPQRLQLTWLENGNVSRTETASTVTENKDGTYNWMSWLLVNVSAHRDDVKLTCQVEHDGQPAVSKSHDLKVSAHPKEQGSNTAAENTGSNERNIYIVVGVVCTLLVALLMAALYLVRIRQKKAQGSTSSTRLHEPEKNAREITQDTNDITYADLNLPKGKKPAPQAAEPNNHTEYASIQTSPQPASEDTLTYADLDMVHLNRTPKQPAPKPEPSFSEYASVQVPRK
T1 sequence (Q08722 whole entry, looked up): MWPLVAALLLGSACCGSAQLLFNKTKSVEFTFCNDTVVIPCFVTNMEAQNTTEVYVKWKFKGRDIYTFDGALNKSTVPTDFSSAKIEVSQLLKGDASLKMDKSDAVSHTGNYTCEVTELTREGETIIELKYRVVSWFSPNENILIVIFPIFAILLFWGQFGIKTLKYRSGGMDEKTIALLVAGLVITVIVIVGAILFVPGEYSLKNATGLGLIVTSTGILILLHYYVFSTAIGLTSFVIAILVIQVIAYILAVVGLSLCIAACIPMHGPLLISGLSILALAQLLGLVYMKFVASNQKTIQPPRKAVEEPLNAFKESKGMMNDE
Chain of Parathyroid hormone/parathyroid hormone-related peptide receptor (Homo sapiens) (Q03431 whole entry, looked up): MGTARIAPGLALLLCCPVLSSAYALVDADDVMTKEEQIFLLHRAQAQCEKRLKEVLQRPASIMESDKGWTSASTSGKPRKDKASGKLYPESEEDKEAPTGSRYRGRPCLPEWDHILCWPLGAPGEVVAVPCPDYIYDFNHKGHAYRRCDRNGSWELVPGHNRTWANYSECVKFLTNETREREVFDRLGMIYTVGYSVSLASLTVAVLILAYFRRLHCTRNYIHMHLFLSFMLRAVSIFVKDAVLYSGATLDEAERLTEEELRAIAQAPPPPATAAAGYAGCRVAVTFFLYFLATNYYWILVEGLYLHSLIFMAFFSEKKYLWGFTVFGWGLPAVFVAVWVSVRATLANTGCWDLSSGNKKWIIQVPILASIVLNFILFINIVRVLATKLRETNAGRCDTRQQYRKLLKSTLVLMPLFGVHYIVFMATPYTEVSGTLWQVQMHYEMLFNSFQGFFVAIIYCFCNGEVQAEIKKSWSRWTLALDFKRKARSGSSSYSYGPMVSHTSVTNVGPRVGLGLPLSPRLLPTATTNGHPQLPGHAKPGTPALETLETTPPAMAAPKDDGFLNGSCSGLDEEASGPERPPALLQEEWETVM
Chain of Atrial natriuretic peptide receptor 2 (Homo sapiens) (P20594 whole entry, looked up): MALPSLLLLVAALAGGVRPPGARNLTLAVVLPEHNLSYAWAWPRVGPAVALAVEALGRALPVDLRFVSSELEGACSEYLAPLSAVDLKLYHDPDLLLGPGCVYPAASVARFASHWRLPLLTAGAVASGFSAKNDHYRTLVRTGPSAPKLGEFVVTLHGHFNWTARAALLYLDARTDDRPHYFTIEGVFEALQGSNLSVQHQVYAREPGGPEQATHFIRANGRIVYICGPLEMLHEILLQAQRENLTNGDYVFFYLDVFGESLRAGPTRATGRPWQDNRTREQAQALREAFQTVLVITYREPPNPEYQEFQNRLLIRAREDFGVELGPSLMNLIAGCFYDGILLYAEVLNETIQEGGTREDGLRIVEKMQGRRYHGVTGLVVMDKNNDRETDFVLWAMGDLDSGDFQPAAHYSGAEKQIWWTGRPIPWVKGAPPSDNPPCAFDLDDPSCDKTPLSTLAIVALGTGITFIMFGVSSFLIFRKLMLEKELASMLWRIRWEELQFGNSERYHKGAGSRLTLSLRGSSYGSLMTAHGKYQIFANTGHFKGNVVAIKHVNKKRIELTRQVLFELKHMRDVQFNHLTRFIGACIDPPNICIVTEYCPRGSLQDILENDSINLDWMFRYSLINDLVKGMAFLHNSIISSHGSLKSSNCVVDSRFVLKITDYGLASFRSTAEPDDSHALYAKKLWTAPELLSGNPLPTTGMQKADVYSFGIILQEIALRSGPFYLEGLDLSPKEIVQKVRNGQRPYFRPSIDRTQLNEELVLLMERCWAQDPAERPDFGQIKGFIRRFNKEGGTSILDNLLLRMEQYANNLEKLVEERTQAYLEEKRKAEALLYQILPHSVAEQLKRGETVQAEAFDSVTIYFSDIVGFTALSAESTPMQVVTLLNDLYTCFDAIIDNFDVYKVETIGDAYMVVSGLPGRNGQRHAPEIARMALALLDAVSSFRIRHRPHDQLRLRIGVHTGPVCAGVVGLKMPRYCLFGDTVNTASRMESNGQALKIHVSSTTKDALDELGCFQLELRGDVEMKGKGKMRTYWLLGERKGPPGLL

With `Nc1nc2ccc(Cl)cc2n2c(-c3ccccc3)nnc12`, the Potency result in [1], in test [2] and in test [4] was “inactive” each time. Further, the outcome in test [3] was inactive.
On to `O=C(CCc1ccncc1)NNC(=O)N1Cc2ccccc2Oc2ccc(Cl)cc21`, for which the Potency entry in test [1], in [2] and in test [4] was “inactive” each time. In test [3], the result was inactive.
On to `COCCOc1cc2nc[nH]c(=O)c2cc1OCCOC`, for which the Potency entry in test [1], in test [2] and in test [4] was “inactive” each time. Further, the result in [3] was inactive.
Take `CC1(C)CCC=[N+]1[O-]`: the Potency result in [1], in test [2], in test [4] and in test [5] was “inactive” each time. In test [3], the result was inactive.
For the compound `Nc1nc(OCC2CCCCC2)c2[nH]cnc2n1`, the Potency result in test [1], in test [2] and in test [4] was “inactive” each time. In addition, the result in test [3] was inactive.
`CNC(=O)[C@H]1O[C@@H](n2cnc3c(NCc4ccc(N)cc4)ncnc32)[C@H](O)[C@@H]1O`: the Potency entry in test [1], in test [2], in test [4] and in test [5] was “inactive” throughout. Moreover, in test [3], the outcome was inactive.
Regarding `S=C(S)OC1CC2CC1C1CCCC21` (stereo not drawn), the Potency result in test [1], in test [2] and in test [4] was “inactive” each time. The result in test [3] was inactive.
In the case of `CN(CCCOc1ccc(Cc2ccccc2)cc1)CCC(=O)O`, the Potency result in [1], in test [2] and in [4] was “inactive” throughout. For the same compound, in [3], the result was inactive.
Regarding `CC[C@H]1OC(=O)[C@H](C)C(O[C@H]2C[C@@](C)(OC)[C@@H](O)[C@H](C)O2)[C@H](C)[C@@H](OC2O[C@H](C)C[C@H](N(C)C)[C@H]2O)[C@](C)(O)C[C@@H](C)CN(C)[C@H](C)[C@@H](O)[C@]1(C)O` (stereo partly drawn), the Potency entry in test [1], in [2] and in test [4] was “inactive” each time. Moreover, in [3], the result was inactive.
Take `COc1cc(OC)cc(-c2cc3cnc(N)nc3nc2NC(=O)NC(C)(C)C)c1`: the Potency result in test [1], in [2] and in [4] was “inactive” each time. The outcome in [3] was inactive.
For the compound `Fc1ccc2[nH]c(CN3CCN(c4ccccn4)CC3)cc2c1`, the Potency result in test [1], in [2] and in test [4] was “inactive” throughout. Moreover, the outcome in test [3] was inactive.
Regarding `CN(C)CCCO[C@@H]1[C@H]2OC(C)(C)O[C@H]2O[C@@H]1[C@H](O)CO`, the Potency entry in test [6] and in test [5] was “inactive” throughout.
Turning to `CC12C(=O)OC(=O)C1(C)C1CCC2O1` (stereo not drawn), the Potency in test [1] was 3.98 µM (active). The Potency result in test [2] and in test [4] was “inactive” each time. Moreover, the result in test [3] was inactive.
For the compound `CC[C@H]1OC(=O)[C@H](C)[C@@H](O[C@H]2C[C@@](C)(OC)[C@@H](O)[C@H](C)O2)[C@H](C)[C@@H](O[C@@H]2O[C@H](C)C[C@H](NC)[C@H]2O)[C@](C)(O)C[C@@H](C)CN(C)[C@H](C)[C@@H](O)[C@]1(C)O`, the Potency entry in test [1], in test [2] and in test [4] was “inactive” each time. In addition, in test [3], the outcome was inactive.
On to `S=c1[nH]c(-c2ccccc2)cn1-c1ccccc1`, for which the Potency entry in test [1], in test [2] and in test [4] was “inactive” in each case. In addition, in test [3], the outcome was inactive.
Take `CN1CC(=O)N/C1=N/C(=O)Nc1cccc(Cl)c1`: the Potency entry in test [1], in test [2], in [4], in test [5], in [7] and in [8] was “inactive” in each case. Also, the Potency result in test [9], in [10], in [11], in test [12], in test [13] and in test [14] was “inactive” throughout. Further, the Potency result in test [15], in test [16], in test [17], in test [18] and in test [19] was “inactive” in each case. In [3], the outcome was inactive.
